From ChEMBL document CHEMBL3988442, “University of Dundee, Small-Polar-MMV Screening Library” (2021)
Hit rate of the full screen: of about 48,000 compounds, about 13,000 (27%) showed an effect of 50% or more. Some of the results follow.

Test system: Wolbachia pipientis
Assay: Anti-Wolbachia Cell-Based Screen
Type: functional
Design: scale not given: in the data most compounds retested in dose-response had high values
Conditions: 5 µM

Row | Structure (SMILES) | Percent Effect [%]
1 | CCc1nc(CCNC(=O)NC2CCC(=O)N(C)C2)sc1C (stereo not given) | -4.769
2 | O=c1cc(CN2CCCC(CCc3c(F)cccc3F)C2)[nH]c(=O)[nH]1 (stereo not given) | -9.358
3 | CCc1c(C)nc(C)nc1N1C[C@@H](CN(C)CCN(C)C)[C@@H](CO)C1 | 17.56
4 | CC(C)(C)c1nc(CN(CCC2CCCCC2)CC(N)=O)no1 | 228.2
5 | c1ccc2c3c([nH]c2c1)CN(Cc1cc2n(n1)CCNC2)CC3 | -25.6
6 | CC(C)(N)c1cn(C2CCN(c3ncccc3Cl)CC2)nn1 | -9.362
7 | CN(C)C[C@H]1OC[C@@H]2CCN(C(=O)Cc3cccs3)C[C@@H]21.O=C(O)C(F)(F)F | -1.59
8 | CSCCC(=O)N1CCC(c2nccn2CCN(C)C)CC1 | -6.399
9 | CCc1[nH]c2c(CNc3nc(C)cc(NC)n3)cc(C)cc2c1C | -10.73
10 | Cc1cc2c(c(=O)n1CCC(=O)O)C=CC(C)(C)O2 | 159.6
11 | O=C1CC(c2ccccc2F)c2c(n3ccsc3nc2=O)N1 (stereo not given) | 13.25
12 | CN1CCc2cc(C(CNS(=O)(=O)c3cccs3)N3CCCC3)ccc21 (stereo not given) | -7.457
13 | CN(C(=O)c1cccn1C)C1CCC(NC(=O)OC(C)(C)C)CC1 (stereo not given) | -22.93
14 | COc1ccccc1OCCCN1CCNC1=O | 93.18
15 | O=C(Nc1ccc(F)cc1)N1C[C@H]2C[C@H](C(=O)N3CCCC3)[C@@H](C1)O2 | 125.2
16 | CC(NC(=O)Nc1ccncc1)c1ccc2c(c1)CC(=O)N2 (stereo not given) | 6.994
17 | CNCC(=O)Nc1cccc(-c2cnc(NCCO)nc2)c1 | 140.4
18 | Cc1nccn1-c1ccc(=O)n(CCNC(=O)c2ccncc2)n1 | 97.47
19 | COc1cc2c(cc1OC)C(=O)C(Sc1nncn1C)C2 (stereo not given) | 119.4
20 | COc1cc(N2CCC3(CCN(Cc4nccs4)CC3)C2)ncn1.O=C(O)C(F)(F)F | 189
21 | O=C1CCCN1CC1CN(C(=O)CC2CCCC2)Cc2nccn2C1 (stereo not given) | -15.1
22 | CC(C)(C)c1c[nH]c([C@@H]2COCCN2C2CCNCC2)n1 | -5.137
23 | C1CCN(CCOC2CCNC2)CC1.Cl.Cl (stereo not given) | -5.434
24 | CC(=O)c1ccc(NC(=O)N[C@H](C(=O)O)C(C)C)cc1 | 99.56
25 | CC(Oc1cccc(Cl)c1)C(=O)Nc1cnn(CC(=O)NC2CC2)c1 (stereo not given) | 3.95

Row | Structure (SMILES) | Percent Effect [%]
26 | CCC(NCCn1cccn1)C(=O)Nc1cc(C)on1 (stereo not given) | -12.89
27 | c1cncc(-c2ccnn2CN2CCC3(CC2)OCCO3)c1 | -11.32
28 | O=c1nc(SCc2cccnc2)c2c(n1CCO)CCCC2 | 8.765
29 | CCN1C(=O)[C@H]2CN(Cc3cccnc3)C[C@H]2C12CCN(C(C)=O)CC2 | -22.31
30 | CC(C)(C)OC(=O)Cn1cccc(S(=O)(=O)N2CCCC2)c1=O | 1.983
31 | N#Cc1ccnc(SCC2CN=C(N3CCOCC3)S2)c1 (stereo not given) | 11.27
32 | CC(C)Cn1cncc1CNC(=O)c1cccc(Cn2cccn2)c1 | 0.1096
33 | CCS(=O)(=O)N1CCC2(CCCN(c3ncc(F)cn3)C2)C1 (stereo not given) | -3.984
34 | COCC(=O)N1CCN(S(=O)(=O)c2cccs2)[C@H]2CS(=O)(=O)C[C@H]21 | 101.1
35 | O=C(CSc1ccc2c(c1)OCCO2)NS(=O)(=O)c1ccccc1 | -10.89
36 | N#Cc1ccc(N2CCC3(CCCN(c4ccccn4)C3)C2)nc1.O=C(O)C(F)(F)F (stereo not given) | -3.068
37 | Cc1cc(CN(C)C(=O)C2CCCN(C(=O)c3cccs3)C2)no1 (stereo not given) | -2.385
38 | COc1ccccc1CC(=O)N1CCC(NCc2cccnc2)CC1 | -3.091
39 | Cc1ccc(CNC(=O)NCc2ccco2)s1 | 117.2
40 | CC(C)c1cc(N2CCC[C@H](N)C2)n2nccc2n1 | 19.12
41 | COc1cc(CNc2cc(-c3ccoc3C)nn2CCO)ccc1F | 9.115
42 | CS(=O)(=O)N1CCc2nc(NC(=O)Nc3c(F)cccc3F)sc2C1 | -13.59
43 | COc1ccc(NC(=O)C(C)n2cncn2)cn1 (stereo not given) | 104.1
44 | CC(C)CN1C[C@H]2C[C@H](C(=O)NC3CCC3)[C@@H](C1)O2.O=C(O)C(F)(F)F | 89.64
45 | O=C(CCc1cc(O)no1)N1CCCC(COc2ccc(F)cc2)C1 (stereo not given) | -11.68
46 | CC(C)Cc1noc(CNc2cccc(-c3nnnn3C)c2)n1 | 3.895
47 | CN(Cc1cncnc1)Cc1cn2c(n1)CN(C1CCOC1)CC2.O=C(O)C(F)(F)F.O=C(O)C(F)(F)F (stereo not given) | -14.81
48 | Cc1cc2n(n1)CC(CNC1CCN(C(=O)c3ccco3)CC1)CN2 (stereo not given) | 7.634
49 | O=C(O)C(F)(F)F.O=C(O)C(F)(F)F.OCCN1CC2(CCN(CC3CC3)CC2)c2ccccc21 | -29.18
50 | Cc1nc(N)cc(C2CCN2CCOc2ccccc2)n1 (stereo not given) | 153.2

Row | Structure (SMILES) | Percent Effect [%]
51 | Cc1nn(C)c(Oc2ccccc2)c1CNC1CCOc2ccccc21 (stereo not given) | 17.34
52 | CS(=O)(=O)N1CCC(Oc2ccc(C(=O)NC3CCOC3)cc2Cl)CC1 (stereo not given) | 6.025
53 | Cc1ccc(C(CNC(=O)Nc2cn[nH]c2)N2CCOCC2)o1 (stereo not given) | 59.24
54 | CC(C)N1[C@H](Cn2cncn2)C[C@@H]2CN(Cc3cccs3)CC[C@@H]21.O=C(O)C(F)(F)F | 3.978
55 | O=C(c1ccoc1)N1CC[C@@H]2[C@@H](CC1)OCCN2c1cccnc1 | -2.409
56 | Cc1ccn(-c2cncc(C(N)=O)c2)n1 | -45.7
57 | COCC(=O)Nc1ccc(-c2noc([C@@H]3CCCN3C)n2)cn1 | -1.727
58 | CCC(Nc1cccc(Oc2ccc(C#N)cc2)c1)C(N)=O (stereo not given) | 17.41
59 | O=C(NCCCn1cncn1)c1ccc(-c2ccco2)[nH]c1=O | 2.326
60 | O=C(C1CC(F)(F)C1)N1C[C@@H]2CN(CC3CC3)CCO[C@@H]2C1.O=C(O)C(F)(F)F | 110.9
61 | CSc1ncccc1C(=O)N1CCC2(CC1)c1nc[nH]c1CCN2C | 9.792
62 | COc1c(C2CCCN2C(=O)c2csc(C3CC3)n2)c(C)nn1C (stereo not given) | 61.26
63 | CN(C)c1nc2c(c(N3CCC(O)CC3)n1)CN(CC1CCOC1)CC2 (stereo not given) | 9.412
64 | COCCn1ccc(=O)c(OCC(=O)Nc2ccccc2)c1C | 9.271
65 | CC(=O)Nc1nc(C(=O)NCCOc2ccccc2F)cs1 | -9.068
66 | CCOCC(=O)N1CCC(C2CCN(Cc3ccc(Cl)cc3)C2)CC1 (stereo not given) | -8.468
67 | CCn1c(N)nc2cc(C(=O)NCc3ccccc3Cl)cnc21 | -4.176
68 | CCNC(=O)[C@@H]1C[C@@H](N)CN1C(=O)Cc1cc(C)ccc1C | -80.39
69 | Cc1cc(N2CCC(NCCOc3ccccc3)CC2)nc(C)n1 | 2.138
70 | CN(Cc1cccc(F)c1)C(=O)CN1CCCC1CCc1ccccc1 (stereo not given) | -6.226
71 | O=C(NCc1ccccc1CN1CCCC1=O)Nc1nncs1 | -15.38
72 | NC(=O)c1cn[nH]c1C1CCCN1C(=O)c1ccccn1 (stereo not given) | 92.76
73 | Cc1noc(C(C)C)c1C(=O)NCC(c1ccsc1)N(C)C (stereo not given) | -2.505
74 | Cc1ccc(CC(=O)NCCCNS(C)(=O)=O)cc1 | 4.317
75 | CCOc1ccc(C#N)cc1NCc1cc(C)on1 | -2.452

Row | Structure (SMILES) | Percent Effect [%]
76 | Cc1noc(C)c1CC(=O)N1CCCC(n2ccnc2C)C1 (stereo not given) | 104.6
77 | Cc1cn(CC(=O)NC2CCN(S(C)(=O)=O)CC2)c2ccccc12 | -0.9919
78 | CCN(CC)CCCNCC1CCOC(C)(C)C1 (stereo not given) | 90.59
79 | O=C(O)C(F)(F)F.O=C([C@H]1CC[C@@H]2[C@@H](CCN2C2CCOCC2)O1)N1CCOCC1 | 111.7
80 | Cc1cc2n(n1)CC(CNC1CCN(CCc3ccccc3)CC1)CN2 (stereo not given) | 3.275
81 | Cc1ccccc1CSc1ncc(Br)c(C(=O)O)n1 | 130.2
82 | CC(C(=O)Nc1ncccn1)N1CCCN(c2nccs2)CC1 (stereo not given) | -8.894
83 | CCN(CC)CC1CN(CCc2ccccc2)Cc2nccn2C1.O=C(O)C(F)(F)F.O=C(O)C(F)(F)F (stereo not given) | 77.99
84 | COCC(C)(C#N)NC(=O)COc1ccccc1 (stereo not given) | -21.26
85 | COc1ccc(C(=O)NCc2cc(N3CCOCC3)ncn2)o1 | -2.324
86 | Cc1cccc2[nH]c(C3CCN(C(=O)c4ccc[nH]4)CC3)nc12 | -3.208
87 | Cc1cccc(=O)n1CCCNc1ncnc2c1CCNCC2 | -13.78
88 | Cn1cc(C2CCCN2CC(=O)N(CCC#N)Cc2ccco2)cn1 (stereo not given) | 0.296
89 | Cc1cc(CN(C)C2CCCN(c3cccnn3)C2)no1 (stereo not given) | 110.4
90 | N#CC1(NC(=O)COc2cc(Cl)cc(Cl)c2)CCOCC1 | -7.839
91 | Cn1nc(CN2CCCCC2)c2c1CN(Cc1ccoc1)C2.O=C(O)C(F)(F)F.O=C(O)C(F)(F)F | -5.276
92 | NC(=O)N1CCCC1COC(=O)c1ccc(F)cc1Br (stereo not given) | -14.4
93 | FC(F)(F)c1ccc(CN2CCN(Cc3cscn3)CC2)cc1 | -5.816
94 | CC(C)C(=O)N1CCN(Cc2cc(-c3ccncc3)nn2C)CC1 | -9.87
95 | c1ccc(Cc2noc(CN3CCCC3C3CCCCC3)n2)cc1 (stereo not given) | 35.45
96 | COc1ccc(-n2nnc(C(=O)NC(C)C)c2C2CC2)cc1 | 16.07
97 | CCC(C)N(Cc1ccncc1)Cc1ccc(-n2cccn2)cc1 (stereo not given) | -9.551
98 | Cn1cc(-c2nnc3sc(C4CCC4)nn23)cn1 | 131.8
99 | CS(=O)(=O)N1C[C@H]2CCC[C@@]2(COCC2CCOCC2)C1 | -10.38
100 | O=C(NCCc1cccs1)[C@H]1CO[C@H]2CCN(C3CCC3)C[C@H]2C1.O=C(O)C(F)(F)F | 119.1
